# Bioassay records: PubChem, National Center for Advancing Translational Sciences (NCATS)
# Shiga inhibitor: A qHTS for Small Molecule Inhibitors of Shiga Toxin; inhibition, % at 38.7 µM; Vero cells, Shiga toxin protein synthesis inhibition reporter; actives 9.2% (n = 290,000); in the data active = inhibition mostly above about 28%, no sharp cut-off; inactive = mostly below about 43%
# SARS PLpro yeast: qHTS of Yeast-based Assay for SARS-CoV PLP; S. cerevisiae expressing SARS-CoV PLpro, growth rescue; Potency, µM (titrated, usually from 32.9 µM), actives largely listed as activators; actives 0.19% (n = 330,000); AID 485353, 2010; calls by dose curve; note: nearly all actives have a fitted effect of over 55% in size
# Pf growth 96h: Primary qHTS for delayed death inhibitors of the malarial parasite plastid, 96 hour incubation; Potency, µM (series often up to 28.7 µM), most hits filed as inhibitors; AID 504834, 2011; P. falciparum luciferase reporter growth, 96 h; actives 6.9% (n = 320,000)
#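 Erythrocytes infected with luciferase-expressing P. falciparum were dispensed at 2% hematocrit and 0.05% parasitemia (final), then incubated with compounds 96 hours at 37 C in 5% CO2. Luminescence after detection reagent addition reported growth.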
# Pf growth 48h: Primary qHTS for delayed death inhibitors of the malarial parasite plastid, 48 hour incubation; P. falciparum luciferase growth in erythrocytes, 48 h; Potency, µM (series often up to 28.7 µM), hits mostly inhibitors; actives 5.9% (n = 310,000); AID 504832, 2011
#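 Luminescence readout; reporter = integrated firefly luciferase in P. falciparum. RBC culture at 2% hematocrit, 0.1% parasitemia final, 37 C/5% CO2; decreased signal taken as growth inhibition.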
# CHX counter: Cycloheximide Counterscreen for Small Molecule Inhibitors of Shiga Toxin; actives 12% (n = 300,000); cell reporter, cycloheximide protein synthesis inhibition counterscreen; max response, %; AID 2314, 2010; in the data active = max response mostly above about 13%, no sharp cut-off; inactive = mostly below about 14%; note: read at 38.3 µM for the half of the compounds with a filed dose
# NS1 inh: qHTS Assay for Inhibitors of Influenza NS1 Protein Function | actives 0.4% (n = 270,000) | Potency, µM (doses to about 46.1 µM); calls by dose curve; note: actives are rising curves; nearly all actives have a fitted effect of over 50% in size
#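 A cell-based growth assay was used: compounds that relieve NS1-induced slow growth of budding yeast raise OD600. Assay medium was yeast nitrogen base with ammonium sulphate and -URA supplement, pH 6.0, with 2% galactose.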
# Numbers stand for hits; 0 = inactive; ? = inconclusive; - = no result given; + = active, no number; [ ] = remark or other dose. Most compounds without a hit are left out; they make up all but 21% or so of the library. Unless noted, calls come from the whole dose curve; as a rule, active = well fitted inhibition curve with a large enough effect; inconclusive = small, poorly fitted or top-dose-only effect, or another doubt; inactive = no such curve, though single readings can be large or run the other way.
SMILES,Shiga inhibitor,SARS PLpro yeast,Pf growth 96h,Pf growth 48h,CHX counter,NS1 inh
C/C=C/c1ccc(OCC(=O)Nc2ccc(OC)c(OC)c2)c(OC)c1,0,0,0,?,0,-
CCOC(=O)C1CCCN(CC(=O)Nc2ccc(C(=O)Nc3ccccc3OC)cc2)C1 (centres undefined),-,0,?,12µM,-,-
CC(C)N(C(=O)CSc1n[nH]c(=O)n1CCc1ccccc1)C(C)C,0,0,0,0,0,0
CC(C)C[C@@H]1NC(=O)[C@H](Cc2ccc(O)cc2)NC(=O)c2cc([N+](=O)[O-])cc(I)c2NCCC[C@@H](C(N)=O)NC1=O,0,0,10µM,?,0,?
N#Cc1c(NC(=O)CSC2=NCCS2)sc2c1CCCC2,0,0,2.3µM,?,0,0
COC(=O)COc1ccc(NS(=O)(=O)c2cccc([N+](=O)[O-])c2)cc1,0,0,0,0,0,0
COc1ccccc1CN1CC(C(=O)NCc2cnn(C)c2)CCC1=O (centres undefined),0,0,6.6µM,0,0,0
Cc1ccc(OCc2nc(-c3ccc(Cl)cc3)n[nH]2)cc1,63,0,0,0,20,0
Cc1c(CN2CCC(CO)(CCOc3ccccc3)CC2)c(=O)n(-c2ccccc2)n1C,0,0,?,0,0,0
CC(C(Sc1ccccc1N)c1ccccc1)[N+](=O)[O-] (centres undefined),60.6,0,0,2.62µM,32.3,0
CC1(C(=O)Nc2cccc(C(F)(F)F)c2)CO1 (centres undefined),0,0,0,0,0,-
O=C(N/N=C/c1cn(-c2ccccc2)nc1-c1cc2ccccc2o1)c1ccncc1,131.9,0,0,0,84.7,0
NS(=O)(=O)c1ccc(Nc2nc(-c3ccc(O)cc3)cs2)cc1,0,0,0,0,0,?
COC(=O)c1cc(S(=O)(=O)N2CCC(c3cc(OC)ccc3OC)C2)c[nH]1 (centres undefined),0,0,13µM,0,0,0
CCCCCCCc1c(C)nc(N2CCOCC2)[nH]c1=O,0,0,-,1.47µM,0,0
COc1cc(C2/C(=C(/O)c3ccc(OCC(C)C)cc3)C(=O)C(=O)N2CCN(C)C)ccc1O (centres undefined),0,0,12µM,0,0,?
O=C(CCC(=O)N1CCOc2ccccc21)NCCN1CCOCC1,0,0,0,0,0,0
O=C(Nc1cccc2ccccc12)N1CCN(c2ncccn2)CC1,0,0,0,0,0,0
O=C(CCN1C(=O)[C@@H]2Cc3ccccc3CN2C1=O)N[C@H](Cc1ccccc1)C(=O)O,0,0,0,0,0,0
COc1ccccc1/C=N/NC(=O)CC(=O)NC1CCCCC1,0,0,0,0,0,-
COC(=O)c1ccc(NC(=O)c2ccc(NC(=O)C3CCCO3)cc2)cc1 (centres undefined),0,0,0,?,0,-
O=C(NCc1ccc2c(c1)OCO2)c1ccc(CS(=O)Cc2ccc(Cl)cc2)o1 (centres undefined),0,0,?,0,0,0
CCCOc1ccc(C(O)C(CN2CCOCC2)c2ccccc2)cc1 (centres undefined),0,0,8.3µM,8.3µM,0,0
CC(=O)Nc1ccc2c(c1)OCCOCCOc1cc(NC(C)=O)ccc1OCCO2,0,0,?,?,0,0
Nc1nonc1C(=O)N/N=C/c1ccncc1,0,0,?,0,0,-
SMILES,Shiga inhibitor,SARS PLpro yeast,Pf growth 96h,Pf growth 48h,CHX counter,NS1 inh
Cc1ccc(S(=O)(=O)N/N=c2\oc3ccccc3cc2C(=O)Nc2cccc(C)c2)cc1,71,0,0,0,62,0
O=C(N/N=C/c1ccc2c(c1)OCO2)c1sc2cc(Cl)ccc2c1Cl,0,0,0,0,0,0
CNC(=O)c1cc(S(=O)(=O)Nc2ccc(C)cc2C)ccc1C,0,0,0,0,0,0
COc1ccc(OC)c(Nc2nc(NCCCN(C)C)nc(N)c2[N+](=O)[O-])c1,0,0,12µM,13µM,0,0
CN(C)c1ccc(NC(=O)C[n+]2ccccc2)cc1,0,0,0,0,0,0
COc1cccc2cc(C(C)=O)oc12,0,0,?,0,0,0
CCOP(=O)(OCC)C(NC(=O)c1cccs1)C(F)(F)F (centres undefined),0,0,0,0,0,-
COc1cc(C)ccc1OCC(=O)OCC(=O)NCC1CCCCC1,-,0,-,-,-,-
COc1ccc(C2=Nn3c(nnc3-c3ccc(OC)c(OC)c3)SC2)cc1,0,-,-,-,0,-
O=[N+]([O-])c1ccc(NNS(=O)(=O)c2cc(Cl)ccc2Cl)nc1,0,0,?,?,0,0
O=C1N=C(N2CCC(Cc3ccccc3)CC2)S/C1=C/c1cn[nH]c1-c1ccccc1,0,0,?,?,0,0
Cc1cc([N+](=O)[O-])cc(C)c1OCC(=O)N/N=C/c1ccc(OC(=O)c2ccccc2)cc1,0,0,2.1µM,?,0,0
O=C(NCc1cccc(Cl)c1)c1ccc2c(c1)OCCO2,-,0,0,0,21,0
COc1ccc(N(CC(=O)NN=C2CCCCCCC2)S(=O)(=O)c2ccccc2)cc1,0,0,0,0,0,0
Cc1cc(C(=O)CSc2ccccc2)cc(C)c1O,71,0,0,0,61,0
CC(C)(C)OC(=O)N1CCC(NC(=O)c2nc[nH]c2C(=O)N2CCN(C(=O)OC(C)(C)C)CC2)CC1,-,0,?,10.4µM,-,-
CCCN1Cc2cccc(C(=O)NC(CC(=O)OCC)c3ccc(OC(C)C)cc3)c2C1=O (centres undefined),0,0,0,13µM,0,-
CCOC(=O)c1c(CN(CC)CC)oc2ccc(OC)cc12,0,0,15µM,?,0,0
Cc1cc(Cl)ccc1OCC(=O)Nc1ccncc1,-,0,?,0,27,0
COc1ccc(-n2nc3c(c2NC(=O)c2cc4ccccc4oc2=O)CS(=O)(=O)C3)cc1,-,-,-,-,-,6.31µM
CCOC(=O)Nc1nc(-c2ccc(Cl)cc2Cl)cs1,78,0,0,0,24,0
CC(C)c1ccccc1NC(=O)Cn1c(/C=C/c2ccccc2)nc2ccccc21,53.2,0,0,0,36.2,0
CCCCCc1cc(=O)oc2c(C(CCN3CCCC3)c3ccc4c(c3)OCO4)c(OC)cc(OC)c12 (centres undefined),0,-,-,-,0,-
O=C(NCc1ccc(Cl)cc1Cl)c1ccccn1,0,0,0,0,0,0
CCN(C(=O)COC(=O)c1cc(Cl)ccc1OC)c1c(N)n(Cc2ccccc2)c(=O)[nH]c1=O,-,0,?,?,-,-
SMILES,Shiga inhibitor,SARS PLpro yeast,Pf growth 96h,Pf growth 48h,CHX counter,NS1 inh
C/C=C/c1ccc(OCC(=O)Nc2cc(Cl)ccc2-n2cncn2)c(OC)c1,-,0,12µM,?,-,-
COC(=O)C(CC(C)C)NC(=O)/C=C/c1ccc(Cl)cc1 (centres undefined),0,0,0[5.75 µM],?,0,-
O=C(NCCN1CCOCC1)c1cc(-c2ccccc2Cl)nc2ccccc12,0,0,9.3µM,0,0,0
Cc1cccc(N2CCN(C3=NC(=O)/C(=C\c4cn[nH]c4-c4ccccc4)S3)CC2)c1,0,0,11.7µM,5.22µM,0,0
O=C(CN(C1CCCCC1)S(=O)(=O)c1ccc(Cl)cc1)NCc1ccncc1,0,0,0,?,0,0
Cc1ccc(-c2nnc(Nc3ccc4c(c3)OCO4)c3ccccc23)cc1S(=O)(=O)NCCO,0,0,?,3.3µM,0,0
O=C(N/N=C/c1ccc(O)cc1O)/C(=C/c1ccccc1)CCO,0,?,0,0,18.7,0
